Assay results: PubChem BioAssay AID1159580 (chemical genetic matrix, 2015)
Hit rate of the full screen: of about 5,500 compounds, about 2,000 (36%) were called active. Not shown: some 18% with an inconclusive outcome. Cut-off read from the data, not from the text of the source: active = normalized growth mostly below about 0.91 (no sharp cut-off); inconclusive = no clear call, values can overlap the other calls; inactive = mostly above about 0.92. The list shows a part of the results.

Experiment: chemical genetic growth profiling, strain panel (AID 1159580);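 note: tested at 20 µM; growth read once vehicle control cultures reached saturation at 30 °C; 1 = growth at the plate median or of vehicle wells; lower values mean less growth of the strain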
Settings: growth OD

Measured: normalized growth

CCCCOc1cc(C(=O)O)ccc1OC
inactive: S. cerevisiae deletion strains, locus YAL013W, strain DEP1, stronger effect = lower value 0.97 | S. cerevisiae deletion strains, locus YBR229C, strain ROT2, stronger effect = lower value 0.984 | S. cerevisiae deletion strains, locus YDL101C, strain DUN1, stronger effect = lower value 0.987 | S. cerevisiae deletion strains, locus YDR150W, strain NUM1, stronger effect = lower value 0.988 | S. cerevisiae deletion strains, locus YEL061C, strain CIN8, stronger effect = lower value 1.01 | S. cerevisiae deletion strains, locus YGR078C, strain PAC10, stronger effect = lower value 0.971 | S. cerevisiae deletion strains, locus YGR229C, strain SMI1, stronger effect = lower value 1 | S. cerevisiae deletion strains, locus YHR030C, strain SLT2, stronger effect = lower value 0.999 | S. cerevisiae deletion strains, locus YHR087W, strain rtc3, stronger effect = lower value 0.977 | S. cerevisiae deletion strains, locus YJR043C, strain POL32, stronger effect = lower value 0.985 | S. cerevisiae deletion strains, locus YJR075W, strain HOC1, stronger effect = lower value 0.962 | S. cerevisiae deletion strains, locus YLR039C, strain RIC1, stronger effect = lower value 1.02 | S. cerevisiae deletion strains, locus YLR058C, strain SHM2 (second series), stronger effect = lower value 0.979 | S. cerevisiae deletion strains, locus YLR085C, strain ARP6, stronger effect = lower value 1.01 | S. cerevisiae deletion strains, locus YLR262C, strain YPT6, stronger effect = lower value 1.04 | S. cerevisiae deletion strains, locus YML094W, strain GIM5, stronger effect = lower value 1 | S. cerevisiae deletion strains, locus YMR219W, strain ESC1, stronger effect = lower value 0.975 | S. cerevisiae deletion strains, locus YMR263W, strain SAP30, stronger effect = lower value 0.977 | S. cerevisiae deletion strains, locus YMR307W, strain GAS1, stronger effect = lower value 0.956 | S. cerevisiae deletion strains, locus YNL128W, strain TEP1, stronger effect = lower value 1.02 | S. cerevisiae deletion strains, locus YNL153C, strain GIM3, stronger effect = lower value 0.979 | S. cerevisiae deletion strains, locus YNL298W, strain CLA4 (second series), stronger effect = lower value 1.03 | S. cerevisiae deletion strains, locus YNL322C, strain KRE1, stronger effect = lower value 0.976 | S. cerevisiae deletion strains, locus YNR030W, strain Alg12, stronger effect = lower value 0.999 | S. cerevisiae deletion strains, locus YPL055C, strain LGE1, stronger effect = lower value 0.941 | S. cerevisiae deletion strains, locus YPL241C, strain CIN2, stronger effect = lower value 1.01 | S. cerevisiae deletion strains, locus YPR135W, strain CTF4, stronger effect = lower value 1.04 | S. cerevisiae strains, strain wild type, stronger effect = lower value 1.02
